# Results taken from the supplement of paper PMC3334620.
# The full ranking holds about 33,000 sequences; the median of “E-score (-0.5 to 0.5)” is about -0.012, and the highest 2% start at about 0.29. Shown is part of a subset that was picked to be rich in the highest values.
# Target: T1, Ybr033w (UniProt P38073)
# T1 sequence: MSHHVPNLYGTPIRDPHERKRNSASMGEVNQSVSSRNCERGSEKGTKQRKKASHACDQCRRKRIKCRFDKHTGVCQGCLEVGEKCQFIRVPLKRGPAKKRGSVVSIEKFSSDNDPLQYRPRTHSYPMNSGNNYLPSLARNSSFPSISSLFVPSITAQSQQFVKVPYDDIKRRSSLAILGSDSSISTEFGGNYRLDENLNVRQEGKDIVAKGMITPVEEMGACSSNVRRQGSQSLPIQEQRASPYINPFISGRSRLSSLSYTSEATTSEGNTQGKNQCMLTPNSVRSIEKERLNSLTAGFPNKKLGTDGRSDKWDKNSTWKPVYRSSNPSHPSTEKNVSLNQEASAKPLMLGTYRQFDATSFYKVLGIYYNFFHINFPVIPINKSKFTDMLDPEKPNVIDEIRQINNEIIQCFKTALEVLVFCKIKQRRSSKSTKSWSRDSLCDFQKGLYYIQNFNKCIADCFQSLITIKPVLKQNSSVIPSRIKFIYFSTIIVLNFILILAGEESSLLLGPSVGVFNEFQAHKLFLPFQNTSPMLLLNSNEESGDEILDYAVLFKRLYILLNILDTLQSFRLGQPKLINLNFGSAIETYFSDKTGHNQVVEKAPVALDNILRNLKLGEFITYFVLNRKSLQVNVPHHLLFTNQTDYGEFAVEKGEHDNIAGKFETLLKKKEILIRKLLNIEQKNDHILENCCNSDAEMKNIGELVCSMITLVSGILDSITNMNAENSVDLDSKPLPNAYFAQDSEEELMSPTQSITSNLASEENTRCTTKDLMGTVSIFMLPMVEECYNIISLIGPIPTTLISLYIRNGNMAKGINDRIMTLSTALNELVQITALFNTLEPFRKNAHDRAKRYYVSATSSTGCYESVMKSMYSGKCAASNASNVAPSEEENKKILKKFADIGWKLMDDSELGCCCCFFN
# Assay: PBM E-score (8-mer binding enrichment) (E-score (-0.5 to 0.5)); higher = stronger / more preferred TF binding
# Settings: protein concentration: 200 nM; construct: GST-full length
# Protocol: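 Universal 'all 10-mer' protein binding microarrays (Agilent AMADID 015681) probed with GST-tagged S. cerevisiae TFs (full-length or DBD) made by in vitro transcription/translation (PURExpress), about 100-200 nM. Bound TF was detected with fluorescent anti-GST. Each ungapped 8-mer (which stands for itself and its reverse complement) is scored by the PBM enrichment score (E-score), a modified Wilcoxon-Mann-Whitney statistic from -0.5 to +0.5, computed with the Universal PBM Analysis Suite. Scale: above 0.35 generally sequence-specific binding.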
row,Sequence,PBM E-score
1,AGATACAG,0.22
2,GTTTTCAA,0.146
3,AATGTCAA,0.00312
4,CCGGAAGA,0.404
5,CACACTGA,-0.19
6,ATAAATCA,0.223
7,AAAAAGTA,0.283
8,AGGAGACT,-0.0682
9,GAATAAAC,0.142
10,CCGGAACG,-0.0381
11,AATATATG,0.204
12,GTAGATTA,0.216
13,TAGAAAGA,-0.0722
14,AGATGAAA,0.0735
15,CCATTAGA,-0.14
16,ATAATAAC,0.159
17,ATAGTAGC,0.16
18,CATAACGG,0.0155
19,ATCGAGCG,-0.089
20,AGCACTAT,0.0398
21,CACATATA,0.0859
22,CATTAATA,0.321
23,ATTATTTA,0.373
24,ACGGGAGT,0.0679
25,AATACATG,0.222

row,Sequence,PBM E-score
1,GAGTAATC,0.132
2,AGCTGGTA,-0.142
3,CGCAGGTC,-0.168
4,ACGGAACA,0.298
5,TATTAATA,0.101
6,GGATTAAA,0.341
7,AAATGATC,0.328
8,AAGTTTAG,0.128
9,AGATCTGA,-0.108
10,ATTATATG,0.289
11,AATAATTA,0.372
12,AAATACTG,0.172
13,CGCAAATC,-0.0144
14,CTGGCTTC,-0.174
15,AAAGAGCC,-0.112
16,AATAACCG,-0.0165
17,AGTTGTTA,0.174
18,GTTCACAA,0.18
19,CTGGAATC,-0.00413
20,TACTACTA,0.335
21,AGTTAATA,0.336
22,AAATTCCC,0.0364
23,CCGCCAGA,-0.0108
24,GACGCAGA,-0.127
25,ATTGAATA,0.305

row,Sequence,PBM E-score
1,TAAGATAA,-0.0896
2,TAGACAGA,0.157
3,AAATTTAT,0.228
4,ACGGAAAT,0.313
5,AATTCCGG,0.154
6,AAATTGTT,0.317
7,CAAAAATC,0.236
8,TTAGATAA,0.218
9,CTCAATAA,0.12
10,AAATTTCC,0.258
11,GTCTATTA,-0.0198
12,GATTATCC,0.396
13,CTAATTTA,0.257
14,CTGGAGAA,-0.115
15,AATCCACT,0.193
16,CATCTATA,0.188
17,ACATGATC,0.122
18,TAAAATTA,0.288
19,CCTACTTC,-0.0544
20,CAGTTAAA,0.192
21,CATTGAAG,-0.0671
22,AACAAATC,0.315
23,CACCCCAG,0.0316
24,TAACGGAA,0.153
25,AAATATGC,0.237

row,Sequence,PBM E-score
1,AAATAACA,0.11
2,CAGGTAGG,-0.052
3,AAATGTTC,0.346
4,CCGGGTGC,-0.181
5,GTGGATCA,0.0654
6,AATATCGG,0.198
7,CTTAGAAA,0.138
8,AAGGAAAA,0.398
9,GAATACTC,0.0489
10,TAGTTAAA,0.296
11,GACATTAC,0.164
12,ATAAACAG,0.0706
13,CTTAAACA,0.104
14,ATCTTGCG,0.0267
15,CATTTTAC,0.298
16,TGAAGAAA,0.134
17,ATAATCTG,0.117
18,AGTACAAG,0.0813
19,TATACAAA,0.356
20,ATTCATTA,0.263
21,AATATTGG,0.047
22,AAATGTTA,0.149
23,AAATATCC,0.273
24,ACTATTTG,0.248
25,GACTGTTA,0.0926

row,Sequence,PBM E-score
1,AAATAGTT,0.227
2,AAATACTT,0.34
3,AATCTTAC,0.137
4,TGAGCCCA,-0.0977
5,GAGCAAAA,0.0833
6,CTGTTGCC,-0.136
7,ATTGATCC,0.466
8,AAAAACCC,0.164
9,ACTACTAA,0.173
10,ATACGGTA,0.125
11,CTGCAAAC,0.0506
12,TTAAAAAA,0.306
13,CATTGATC,0.236
14,GATGATCA,0.0749
15,AGATTAAT,0.284
16,GCATCGCC,-0.17
17,TATAATAA,0.318
18,GAACAAAC,0.345
19,GATCTATA,0.157
20,ATTATCGC,0.319
21,AGTTCTTA,0.171
22,AATCATCA,0.17
23,ATAATCTC,0.293
24,AGTAGCTG,0.0396
25,AATTACTC,0.328

row,Sequence,PBM E-score
1,GATTTTCC,0.416
2,GGAAATAA,0.284
3,ATAATCCG,0.383
4,TAGGCTGA,-0.0515
5,CGGAAGAG,-0.108
6,ATCTACGC,0.0459
7,AGCTCTTC,0.0781
8,ACGGGCAT,-0.108
9,GAGAATGA,0.122
10,AAAAGTTT,0.266
11,TGATACCA,0.092
12,AATTCACT,0.249
13,ACAGCTGC,-0.0919
14,TAGACAAA,0.0827
15,GATTGCAA,0.171
16,AGAGCGTC,-0.081
17,ACTATTAA,0.325
18,ATAATCAA,0.229
19,CAACGTTG,0.156
20,AAACCATG,0.0309
21,CGGGTGCC,-0.151
22,ATTGTGGA,0.153
23,GCATAGCA,0.0192
24,CTTATTAC,0.115
25,ATTAATCG,0.166

row,Sequence,PBM E-score
1,AGATTGAC,0.0305
2,CGGACACA,-0.152
3,GAAATATC,0.231
4,AGTATATG,0.0561
5,GACACACC,-0.0728
6,GAAGGCCC,-0.223
7,AAATTCCG,0.309
8,ACAATATC,0.293
9,AGGATGCC,-0.102
10,TATTTACA,0.21
11,TAAAATCA,0.274
12,GACTCTAC,-0.261
13,CCTCCAAG,-0.176
14,CATAGTTC,-0.0864
15,CGCTCCTA,-0.101
16,AGGGATCA,0.169
17,CAGTTATA,0.074
18,ACTTTAGG,-0.0326
19,GAGCCCTA,-0.201
20,GAGCTCAC,-0.27
21,GGATTATA,0.244
22,GGCCTACC,-0.113
23,ATACAAGC,0.209
